In PubChem BioAssay AID743105 (Vanderbilt Specialized Chemistry Center, 2013) one finds outcome data, which are given here for 5 molecules.

Calls of active or inactive are those of the source. The rule behind the calls is not given here.

In the assay the target is Muscarinic acetylcholine receptor M4 (Homo sapiens) (UniProt P08173). The experiment in a line: human M4 receptor modulation in M5 NAM selectivity check, counter-screen for M5 NAM project, cell-based, CHO-K1 hM4/Gqi5, Fluo-4 calcium flux, ACh EC20 (AID 743105). The conditions noted are these: series mostly up to 30 µM.
Chain of Muscarinic acetylcholine receptor M4 (Homo sapiens) (P08173 whole entry, looked up): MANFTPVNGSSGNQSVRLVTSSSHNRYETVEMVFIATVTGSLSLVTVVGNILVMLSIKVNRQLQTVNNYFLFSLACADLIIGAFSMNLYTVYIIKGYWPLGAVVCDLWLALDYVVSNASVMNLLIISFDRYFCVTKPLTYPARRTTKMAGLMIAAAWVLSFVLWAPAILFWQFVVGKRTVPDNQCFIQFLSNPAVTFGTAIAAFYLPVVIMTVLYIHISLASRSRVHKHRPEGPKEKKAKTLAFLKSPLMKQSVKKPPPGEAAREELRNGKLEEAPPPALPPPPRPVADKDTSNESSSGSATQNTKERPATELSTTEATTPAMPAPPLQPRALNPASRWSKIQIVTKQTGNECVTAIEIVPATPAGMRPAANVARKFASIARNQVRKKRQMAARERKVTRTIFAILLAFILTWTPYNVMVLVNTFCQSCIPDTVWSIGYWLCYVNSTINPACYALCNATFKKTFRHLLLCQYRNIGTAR
In the case of `O=C(c1ccc(F)cc1)N1CCN2C(=O)c3ccccc3C12c1ccccc1` (stereo not given), the outcome was inactive.

As to `O=C(c1ccc(F)c(F)c1)N1CCN2C(=O)c3ccccc3[C@@]12c1ccc(Cl)cc1`, the outcome was inactive.

Regarding `O=C(c1ccc(F)c(F)c1)N1CCN2C(=O)c3ccccc3C12c1ccc(Cl)cc1` (stereo not given), the outcome was inactive. With `O=C(c1cc(F)cc(F)c1)N1CCN2C(=O)c3ccccc3C12c1ccc(Cl)cc1` (stereo not given) the entry was “inactive”; with `O=C(c1ccc(F)c(F)c1)N1CCN2C(=O)c3ccccc3C12c1ccccc1` (stereo not given), “inactive”.
